Data published in paper PMC4552634, “A New Set of Chemical Starting Points with Plasmodium falciparum Transmission-Blocking Potential for Antimalarial Drug Discovery” (PLoS ONE, 2015).
Among all 13,000 compounds or so, about 3,200 (25%) showed an effect of 50% or more. This is one part of the list.

What follows are compounds tested on P. falciparum stage V gametocytes. Conditions: 48 h, 5 µM; inhibitor.
Design: BacTiter-Glo ATP luminescence viability of purified stage V gametocytes in 384-well plates, per cent inhibition versus DMSO

Structure (SMILES) | % Inhibition [%]
CC(CN1CCN(C)CC1)C(=O)Nc1ccc(-c2cccc(-c3nc4ccc(C(F)(F)F)cc4[nH]3)c2)cc1 (stereo not drawn) [TCMDC-137149] | 40.39
O=C(Nc1cccnc1)c1cc(-c2cccnc2)nc2ccc(Br)cc12 [TCMDC-125212] | 10.18
O=C(Nc1cccc2ccccc12)N1CCc2cc3nccc(N4CCN5CCC[C@H]5C4)c3cc21 [TCMDC-140051] | -22.56
COc1cc2nc(N3CCC(CNC(=O)/C=C/c4ccccc4F)CC3)nc(N)c2cc1OC.Cl [TCMDC-138163] | 35.62
CCCCCCN1CCN(Cc2cccc(NC(=O)c3cc4ccccc4o3)c2)CC1 [TCMDC-134620] | -12.01
Cc1[nH]c(C)c(-c2ccc(-c3ccccc3F)nc2)c(=O)c1Br [TCMDC-135926] | 66.81
CCCCCNc1nc2nc(N)nc(N)c2nc1-c1ccccc1 [TCMDC-141983] | -14.59
COc1ccc(S(=O)(=O)NC2CCN(CCCOc3ccnc4cc(Cl)ccc34)C2)cc1OC (stereo not drawn) [TCMDC-136146] | -25.22
O=C1NC(=S)N/C1=C/C=C/c1ccc([N+](=O)[O-])o1 [TCMDC-125757] | 95.66
Cc1cc(F)ccc1C1CCN(CCCCNC(=O)c2ccc(NC(=O)c3ccc(Cl)cc3)cc2)CC1 [TCMDC-138363] | 13.4
c1cc(CNCCN2CCNCC2)cc(-c2cccc(-c3nc4ccccc4[nH]3)c2)c1 [TCMDC-132859] | 95.66
CCC[C@@H]([C@@H](CC(C)C)C(=O)N[C@@H](CCCCNC(=O)c1ccccn1)C(=O)Nc1nccs1)N(O)C=O [TCMDC-137550] | 43.83
CC(C)CNc1nc(N)nc2ccc3c(ccn3CC(C)C)c12 [TCMDC-137731] | 87.39
CC(=NNC(=S)NCCc1ccccn1)c1ccccn1 [TCMDC-137895] | 92.63
COc1ccc(-c2cnc3ccc(N4CCCC4)nn23)cc1OC.O=CO [TCMDC-134177] | 42.14
CCN(CCO)CCCC(C)Nc1ccnc2cc(Cl)ccc12 (stereo not drawn) [TCMDC-123987] | 30.66
N#Cc1ccc(N(CCOc2ccc3c(c2)CCC(=O)N3)Cc2ccccc2C(F)(F)F)cc1C(F)(F)F [TCMDC-132801] | 23.33
COc1nc(NCC(C)C)nc(Oc2ccc(=O)n(Cc3ccccc3)n2)n1 [TCMDC-124913] | 48.86
CC(=O)Nc1ccc(CN2CCC(NC(=O)c3ccc(-c4ccc(N(C)C)cc4)s3)CC2)cc1 [TCMDC-134336] | 72.62
O=C(Cc1c[nH]cn1)Nc1cccc(-c2ccc(-c3nc4cc(F)ccc4[nH]3)s2)c1 [TCMDC-136953] | 5.637
CCCOc1ccc(-c2nonc2NC(=O)c2ccccc2OC)cc1OCCC [TCMDC-124766] | 53.56
CC1CN(Cc2cccc(-c3ccc(-c4nc5ccccc5[nH]4)cc3)c2)CC(C)O1.O=C(O)C(F)(F)F (stereo not drawn) [TCMDC-133816] | -91.64
Cc1cc2c(NC(=O)NC3CCN(Cc4ccc(Cl)c(Cl)c4)CC3)cccc2cn1 [TCMDC-141771] | 11.02
COc1ccc(Nc2cc(C)nc(NCc3ccc4c(c3)OCO4)n2)cc1 [TCMDC-136332] | 81.18

Structure (SMILES) | % Inhibition [%]
CCCCCCCc1ccc(-c2c(C)[nH]c(C)c(Cl)c2=O)cn1 [TCMDC-135816] | 34.89
COc1cc(Nc2nccc(N3CCC(NC(=O)c4cccc(C#N)c4)C3)n2)cc(OC)c1OC (stereo not drawn) [TCMDC-133620] | 1.02
O=C(Nc1ccc(CN2CCOCC2)cc1)c1ccc(-c2ccc(Cl)cc2)o1 [TCMDC-124455] | 70.13
COc1ccc(CNC(=O)NC2CCN(c3ccnc(Nc4cc(OC)c(OC)c(OC)c4)n3)C2)cc1 (stereo not drawn) [TCMDC-133619] | -40.46
COc1ccc(CN(C)CCOc2ccc(NC(=O)c3cccc4c(=O)c5cc(SC)ccc5[nH]c34)cc2)cc1OC [TCMDC-131956] | 28.02
Cc1cc(CNCCCCCNCc2ccc(Cl)cc2)ccc1O [TCMDC-140411] | 48.45
CSc1ccc(CN2CCC(NC(=O)c3ccc(-c4cccc(C(F)(F)F)c4)s3)CC2)cc1 [TCMDC-134340] | 5.591
CC(C)(C)c1cc(C(=O)N2CCN(c3ncnc4ccsc34)CC2)n(Cc2ccccc2)n1 [TCMDC-133771] | -19.67
O=C(O)C(F)(F)F.OCCN1CCN(Cc2ccc(-c3ccc(-c4nc5ccccc5[nH]4)cc3)cc2)CC1 [TCMDC-133025] | -7.938
CC1CN(c2cnn(C/C=C/c3ccc(NC(=O)c4ccc(Cl)cc4)cc3)c(=O)c2Cl)CC(C)N1 (stereo not drawn) [TCMDC-132469] | 77.2
COc1cccc(-c2cc(C(=O)Nc3ccc4nc(-c5ccccc5)[nH]c4c3)[nH]n2)c1 [TCMDC-134319] | 8.642
Cc1nnc2c(NC(=O)/C=C/c3ccc(OC(F)(F)F)cc3)cc3cc(Cl)ccc3n12 [TCMDC-135918] | -12.77
CCCCSc1nc2c(c(=O)n1Cc1ccco1)C1(CCCCC1)Cc1ccccc1-2 [TCMDC-123896] | -14.5
Cn1cc(C2CCN(CCCCNC(=O)c3ccc(C(=O)Nc4ccc(C#N)cc4)cc3)CC2)c2ccccc21 [TCMDC-138788] | -0.3465
O=C(/C=C/c1cccc(Br)c1)NCCCCCN1CCC(c2c[nH]c3ccccc23)CC1 [TCMDC-139233] | 3.439
CCCCN1CCN(c2cc(NS(=O)(=O)c3ccc(C(=O)Nc4ccc(C(F)(F)F)cc4)cc3)ccc2OC)CC1 [TCMDC-141777] | -10.1
O=C(Nc1ccc(Br)cc1)N(CCN1CCOCC1)CC(O)COc1ccc(Cl)c(F)c1 (stereo not drawn) [TCMDC-141493] | -10.57
CCOC(=O)c1ccc(Nc2cc(Nc3ccc(C(=O)OCC)cc3)nc(C)n2)cc1 [TCMDC-125781] | 36.3
COc1ccc(C(=O)CCC(=O)N(Cc2ccc(-c3ccc(CNCc4cccnc4)cn3)cc2)C2CCN(Cc3ccccc3)CC2)cc1F [TCMDC-141504] | 91.04
COc1ccc2ccccc2c1CON1C(N)=NC(N)=NC1(C)C [TCMDC-131789] | 14.14
O=C(NC(CCCN1CCC2(CC1)OCc1ccccc12)c1ccc(Cl)c(Cl)c1)c1cc(C(F)(F)F)cc(C(F)(F)F)c1 (stereo not drawn) [TCMDC-141897] | 69.2
COc1cc2ncnc(Nc3ccc(OCc4ccccc4)c(I)c3)c2cc1OC [TCMDC-131944] | -25.01
C=CCOc1ccc2ccccc2c1CNCCCCCCNCc1c(OCC=C)ccc2ccccc12 [TCMDC-137340] | 119.9
CC(C)C[C@H](NC(=O)c1cc2ccccc2s1)C(=O)N[C@H]1CCN(Cc2ccc(OC[C@@H]3CCCN3C)c(Cl)c2)C1 [TCMDC-140292] | 28.24
